Screening results as filed in PubChem BioAssay.
Sfp PPTase inh = blocks B. subtilis Sfp PPTase activity; Q9F4F7; AID 1490; Biochemical Sfp PPTase activity, qHTS; Potency, µM, for inactives: largest response in the series, negative = inhibition, most hits filed as inhibitors; 3.5% of 310,000 active;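 further: the enzyme is Sfp with the accession as filed and its product quenches rhodamine fluorescence; potency means the concentration at half of the fitted maximal effect; 0% = enzyme reaction without inhibitor and -100% = no enzyme wells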
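Compounds were incubated with enzyme (final 15 nM) for 15 min at room temperature before substrate addition started the reaction. Fluorescence at 525 nm excitation, 598 nm emission was recorded immediately and after 30 minutes.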
Tau fluor counter = counter-screen for tau fibril formation inhibitors; tau K18 P301L Alexa594 fluorescence, heparin fibrillization; Potency, µM (doses to about 57.7 µM), inactives show at the top dose activity change, negative = decrease; 0.93% of 280,000 active; further: potency means the concentration at half of the fitted maximal effect; on the % scale 0 is the no-effect control and ±100 the full control effect; nearly all actives have a fitted effect of over 55% in size
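Human tau K18 P301L (15 uM unlabeled, 0.24 uM Alexa 594-labeled) in 100 mM sodium acetate pH 7 with 20 uM heparin, 6 hr at 37 C. ThT 30 uM added, 1 hr ambient; Alexa 594 FP and total fluorescence read at 555/632 nm.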
Coupling enz = inhibits coupling enzyme system, counter-screen for aldolase hits | coupling enzyme system counterscreen, AmpLite Red fluorescence | activity change, negative = inhibition, % at 58.2 µM, hits read low | 0.67% of 290,000 active; in the data active means activity change below about -30%; further: on the % scale 0 is the no-effect control and ±100 the full control effect
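Fluorescence at 525 nm excitation and 598 nm emission measured inhibition of the coupled detection system without aldolase. Compounds (at 57.5 uM final) were preincubated 10 min at room temperature with coupling enzyme reagent before a 20 min substrate/AmpLite Red step.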
Tau FP inhib = tau fibrillization inhibition (FP); AID 1468; K18 P301L tau heparin fibrillization, Alexa594 FP, 6 h; P10636; Potency, µM (highest dose often 57.7 µM), for inactives: at the top dose activity, negative = inhibition, actives largely listed as inhibitors; 0.39% of 280,000 active; further: potency means the concentration at half of the fitted maximal effect; on the % scale 0 is the no-effect control and ±100 the full control effect; nearly all actives have a fitted effect of over 55% in size
Target sequence (P10636 561-689 P618L limits assumed): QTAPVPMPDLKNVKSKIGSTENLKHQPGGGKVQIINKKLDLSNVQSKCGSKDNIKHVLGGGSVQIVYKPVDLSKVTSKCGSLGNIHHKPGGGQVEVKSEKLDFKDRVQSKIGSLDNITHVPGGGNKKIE
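K18 P301L tau (15 uM unlabeled/0.24 uM Alexa 594-labeled, final) + compound + heparin 20 uM final; 100 mM NaOAc pH 7; 6 hr 37 C; ThT 30 uM final added, 1 hr RT; FP ex 555/em 632 nm.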
Tau fibril ThT = blocks human tau fibril formation measured by thioflavin T; AID 1460; P10636; 2.1% of 270,000 active; Potency, µM (titrated, usually from 57.4 µM), for the others: at the highest dose activity, negative = inhibition, usual class: inhibitors; recombinant tau K18 P301L, heparin-induced fibrillization, ThT fluorescence; further: potency means the concentration at half of the fitted maximal effect; on the % scale 0 is the no-effect control and ±100 the full control effect; nearly all actives have a fitted effect of over 55% in size
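Recombinant human tau K18 fragment […] carrying P301L, 15 uM unlabeled plus 0.24 uM Alexa 594-labeled, was fibrillized with 20 uM heparin in 100 mM sodium acetate pH 7 for 6 hr at 37 C; 30 uM ThT fluorescence read after 1 hr.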
Tau TEM fibril = Inhibits human tau fibrillization; shares compounds with Tau fibril ThT; recombinant tau K18 P301L fibrillization, TEM grading; active compounds read high; fibril grade (0 = clumped fibrils, 4 = only tiny pieces) (concentration not given with the values); 70% of 45 active; AID 1719;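 active means compounds whose electron micrographs showed tau fibrils broken into shorter filaments or fragments, graded high on fibril breakup; inconclusive means micrographs gave an unclear fibril picture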
tau sediment = inhibitors of human tau fibrillization, sedimentation test. 50% of 110 active. shares compounds with Tau fibril ThT. inhibition, % at 100 µM. recombinant tau K18 P301L (four-repeat tau fragment), sedimentation SDS-PAGE densitometry; in the data active means inhibition above about 40%; inconclusive means no clear call, values can overlap the other calls; inactive means below about 18%
Active calls of the source: *; ? = inconclusive; · = no result shown; [ ] = dose if it differs, or a comment. An excerpt weighted towards active compounds, which were near 5.2% of everything screened. Unless noted, the call rests on the fitted dose curve; in most records, active means well fitted curve in the direction sought with a large enough effect; inconclusive means small, poorly fitted or top-dose-only effect, or another doubt; inactive means no such curve, though single readings can be large; an effect the other way counts as inactive or inconclusive.

SMILES	Sfp PPTase inh	Tau fluor counter	Coupling enz	Tau FP inhib	Tau fibril ThT	tau sediment	others
Cc1ccc(-c2nnc(Nc3cccc(Cl)c3)c3ccccc23)cc1S(=O)(=O)NCC1CCCO1 (stereo not drawn)	·	?	·	?	11%	·
O=C(Cn1c(=O)c(CNc2ccccc2)cc2cc3c(cc21)OCCO3)Nc1ccccc1Cl	·	?	·	?	8.9µM*	62*	Tau TEM fibril=0
CCn1nccc1C(=O)Nc1cc(Cl)cc(Cl)c1	-1%	?	1	28µM*	?	?
Nc1scc2c(C(=O)NCc3ccccc3)nn(-c3ccccc3)c(=O)c12	·	·	·	·	·	54*
CN(c1ccccc1)S(=O)(=O)c1nnc(NC(=O)C2CCCCC2)s1	25%	?	2	?	2.5µM*	80*	Tau TEM fibril=3*
CCn1c(CSc2nccn2C)nc2cc(C(=O)O)ccc21	56µM*	-5%	-36*	?	4µM*	56*	Tau TEM fibril=3*
CCOC(=O)c1nn(-c2ccc(F)cc2)c(=O)c2c(N)scc12	50µM*	-1%	12	1%[2.34 µM]	1%	64*
COc1ccc2[nH]c(=O)c(CNc3cccc(C)c3)cc2c1	10µM*	-2%	-39*	6%	-8%	85*	Tau TEM fibril=4*
CC(=O)Nc1nc(C)c(-c2csc(Nc3cccc([N+](=O)[O-])c3)n2)s1	-8%	?	-8	?	?	13
Cc1ccc(C(=O)OCN2C(=O)c3ccccc3C2=O)c(O)c1	18%	·	2	·	·	·
Cc1ccccc1Nc1oc(-c2ccccc2)nc1-c1cccc2ccccc12	0%	3%	1	8%	-9%	·
O=C(Nc1cccc(-c2nc3ccccc3o2)c1)c1cc([N+](=O)[O-])ccc1N1CCOCC1	·	?	·	?	-22%	17
COc1ccc(-c2noc(COc3ccc(Br)cc3C)n2)cc1OC	·	-23%	·	-12%	?	·
N#C/C(=N\Nc1ccc(Cl)cc1)C(N)=S	-13%	-23%	-1	11%	·	·
CCc1nnc2c3ccccc3nc(N3CCN(c4cc(Cl)ccc4C)CC3)n12	·	8%	·	-5%	-6%	·
N#Cc1cccc(NC(=O)c2ccc3c(c2)N(Cc2cccc(Cl)c2)C(=O)c2ccccc2S3(=O)=O)c1	·	-22%	·	13µM*	16%	4
CCOC(=O)c1nn(-c2ccc(Cl)cc2)c(=O)c2c(N)scc12	·	·	·	·	·	62*
O=C(Nc1cc(-c2nc3cc(Cl)ccc3o2)ccc1Cl)c1cc([N+](=O)[O-])ccc1N1CCOCC1	·	-20%	·	0%	-4%	·
Cc1ccc(OCCSc2nc3ccc(NC(=O)c4ccco4)cc3s2)cc1	·	-28%	·	?	?	·
Cc1[nH]c(=O)c(C#N)cc1-c1ccncc1	13%	3%	3	-1%	-2%	7
CCCCCCCCCCCCCC(=O)OC(C)C	0%	·	·	·	·	·
COc1ccc(-c2nc(CSCC(=O)N3CCN(c4cccc(C)c4C)CC3)c(C)o2)cc1OC	·	-10%	·	2%	?	·
Cc1cccc(C)c1N=C1NN=C(c2ccccc2F)CS1	-10%	-18%	0	8%	?	·
Cc1cc(NC(=O)COc2cccc(C)c2C)no1	3%	-6%	-3	-8%	-10%	·
O=C(O)CC1S/C(=N/N=C/c2ccc(-c3ccc(Cl)cc3[N+](=O)[O-])o2)NC1=O (stereo not drawn)	40µM*	?	-9	1.6µM*	1µM*	74*	Tau TEM fibril=3*
CCOC(=O)Cn1c(=O)n(C2CCCCC2)c2nc(-c3cccc(C)c3)nc(C(N)=O)c21	·	-3%	·	-3%	6%	·
O=C(O)CN1C(=O)/C(=C/c2ccc(-c3cccc(Cl)c3)o2)SC1=S	·	·	·	·	·	14
CCN1CCN(Cc2c(O)ccc3c2O/C(=C\c2ccccc2)C3=O)CC1	8%	-6%	2	8%	5%	·
